Each structure is given as a SMILES string. Results filed as inconclusive are left out. Where a call stands in place of a potency, no number is given. The source made the active and inactive calls. Calls come from the whole dose curve.

This test in a line: qHTS assay to identify small molecule agonists of the AP-1 signaling pathway - cell viability counter screen (AID 1159525). Note: nearly all actives have a fitted effect of over 55% in size. To be noted: ME-180 (cervical carcinoma) AP-1-bla cells viability, ATP luminescence, 5 h; series mostly up to 76.8 µM. From the text: National Center for Advancing Translational Sciences [NCATS]
NIH Chemical Genomics Center [NCGC]
U.S. Environmental Protection Agency [EPA]
National Institutes of Environmental Health Sciences [NIEHS]
National Toxicology Program [NTP]
U.S. Food and Drug Administration [FDA]
Activator protein-1 (AP-1), a transcription factor, plays an important role in tumor genesis by regulating genes involved in cell proliferation, differentiation, apoptosis, and angiogenesis. AP-1 activity is induced by a complex network of signaling pathways that involves extracellular signals, such as growth factors. The AP-1 protein complex formed from c-Fos and c-Jun binding to the AP-1 response element results in transcriptional activation of genes containing such elements within their promoter.
Low molecular weight molecules have been discovered and developed to modulate various components of these signaling pathways, for example, MAP kinase inhibitors. However, many points of pathway modulation remain untested due to the lack of chemical probes making this signaling locus of general interest.
Using a beta-lactamase reporter-gene under control of the AP-1 response element, a cell-based assay [CellSensor(TM) AP-1-bla ME-180 developed by Invitrogen Corp.] was used to measure EGF-induced signaling. The Tox21 10K library compounds were measured for their ability to positively modulate the action of EC50 EGF on reporter gene activity. Compounds were screened in a 15-pt titration series in 1536-well format. The cytotoxicity of the Tox21 compound library against this cell line was tested in parallel by measuring the intra cellular ATP content in the same wells.
Tox21 Assay Protocol Summary:
2500 cells/5uL in Opti-MEM medium containing 0.5% dialyzed FBS, 0.1 mM NEAA, 1 mM sodium pyruvate and 10 mM HEPES was dispensed into 1536-well black wall/clear bottom plates using a Multidrop dispenser and cells were cultured at 37 degrees Celsius overnight. Next day 23 nL of compounds dissolved in DMSO, positive controls or DMSO were delivered to each well using a pin tool. The plates were incubated at 37 degrees Celsius for 5 hours. 1 uL of LiveBLAzerTM B/G FRET substrate (Solution A+B+C+D) was added to each well using a Flying Reagent Dispenser. After incubated at room temperature for 2.5 hours the plates were measured on an EnVision plate reader at Excitation 405nm, Emission1=460nm and Emission 2=530nm. The %Activity was determined from the ratio of 460nm/530nm.
After the plates were read for Beta-Lactamase assay on Envision; 3 ul Cell Titer Glo (Promega) was added to measure the cytotoxicity and the plates were then incubated at RT in dark for 30 min. The luminescence was read on ViewLux (Perkin Elmer, Shelton, CT) using 6 sec exposure. ViewLux data was expressed as relative luminescence units.
For primary data analysis, raw plate reads for each titration point were first normalized relative to […] EGF control (100%) and DMSO only wells (basal, 0%).
For primary data analysis for viability assay, raw plate reads for each titration point were first normalized Tetra n-octyl ammonium bromide control (-100%) and DMSO (control, 100%).
As to `C=CCOc1ccccc1OCC(O)CNC(C)C` (stereo not given), the Potency entry is “inactive”.

`Nc1ccc(N)c2c1C(=O)c1ccccc1C2=O`: the Potency result was “inactive”.

Consider `O=C(NCCO[N+](=O)[O-])c1cccnc1`, for which the Potency entry was “inactive”.

As to `CC(=O)[O][Al][O]C(C)=O`, the Potency entry was “inactive”.

With `COCCCN1CCC(NC(=O)c2cc(Cl)c(N)c3c2OCC3)CC1`, the Potency result is “inactive”.

As to `CN(C)CCN(Cc1ccc(Cl)cc1)c1ccccn1`, the Potency result was “inactive”.

For `CC[N+](C)(CC)CCOC(=O)C(O)(c1ccccc1)C1CCCCC1` (stereo not given), the Potency entry was “inactive”.

Take `CC(=O)c1ccc2c(c1)N(CCCN1CCC(CCO)CC1)c1ccccc1S2`: the Potency entry was “inactive”.

As to `CCO[Si](CCCCl)(OCC)OCC`, the Potency result was “inactive”.

Consider `O=C(c1ccc(F)cc1)C1CCN(CCn2c(=S)[nH]c3ccccc3c2=O)CC1`, for which the Potency result was “inactive”.

Consider `COc1ccc2cccc(CCNC(C)=O)c2c1`, for which the Potency entry was “inactive”.

Turning to `COC(C)(C)CCO`, the Potency entry is “inactive”.

As to `CC(COCCO)OCCO` (stereo not given), the Potency result was “inactive”.

Take `NCCCN1CCOCC1`: the Potency result was “inactive”.

Regarding `CC(C)(O)c1ccc(CNC(=O)c2cccnc2Oc2ccc(F)cc2)cc1`, the Potency result was “inactive”.

Consider `CN1C[C@H]2c3ccccc3Oc3ccc(Cl)cc3[C@@H]2C1`, for which the Potency entry is “inactive”.

For the molecule `CC1(c2ccccc2)OC(C(=O)O)=CC1=O` (stereo not given), the Potency entry is “inactive”.

With `CCn1cc(C(=O)O)c(=O)c2cnc(N3CCNCC3)nc21`, the Potency result was “inactive”.

Consider `N=c1ccn2c(n1)O[C@H]1[C@H](O)[C@@H](CO)O[C@H]12`, for which the Potency entry is “inactive”.

As for `CCCCCCCCCOS(=O)(=O)O`, the Potency result is “inactive”.

Consider `CC1OC(=O)C(C)OC1=O` (stereo not given), for which the Potency result was “inactive”.

As to `CCOC(=O)C(=O)CCc1ccccc1`, the Potency result was “inactive”.

For `COc1cc2nc(N3CCN(C(=O)C4COc5ccccc5O4)CC3)nc(N)c2cc1OC` (stereo not given), the Potency entry is “inactive”.

Take `CC1=CCCC(C)(C)C12CCC(C)O2` (stereo not given): the Potency entry was “inactive”.

`COc1ccc(S(=O)(=O)N2C(=O)[C@@](c3ccccc3OC)(N3C[C@H](O)C[C@H]3C(=O)N(C)C)c3cc(Cl)ccc32)c(OC)c1`: the Potency entry is “inactive”.

With `CC1=CC=C(C(C)C)CC1`, the Potency entry was “inactive”.

`CC(=O)c1cccc([N+](=O)[O-])c1`: the Potency entry was “inactive”.

As to `Cc1cccc(C)c1NC(=O)CN(CC(=O)O)CC(=O)O`, the Potency entry is “inactive”.

Take `C=C(C)C(=O)OCC`: the Potency result was “inactive”.

For the molecule `CC(C)(C)OCC1CO1` (stereo not given), the Potency result is “inactive”.

On to `COc1ccc(-c2nc3ccc(C4=NNC(=O)CC4C)cc3[nH]2)cc1` (stereo not given), for which the Potency result is “inactive”.

On to `COC(=O)C1=C(C)NC(COC(N)=O)=C(C(=O)OC(C)C)C1c1cccc(Cl)c1Cl` (stereo not given), for which the Potency entry was “inactive”.

For the molecule `O=C(O)CNCC(=O)O`, the viability change, negative = cytotoxic is 2.06% [at 6.97 µM] (inactive).

In the case of `Nc1cccc(S(=O)(=O)c2cccc(N)c2)c1`, the Potency entry was “inactive”.

Turning to `CCNc1cc(O)ccc1C`, the Potency entry was “inactive”.

`C=C(C)C(=O)OCCOCC`: the Potency result is “inactive”.

On to `OCCN1CCN(CCCN2c3ccccc3C=Cc3ccccc32)CC1`, for which the Potency entry is “inactive”.

Turning to `O=C(NCC1CN(c2ccc(N3CCOCC3=O)cc2)C(=O)O1)c1ccc(Cl)s1` (stereo not given), the Potency entry was “inactive”.

As for `CCCCNc1ccc(C(=O)OCCOCCOCCOCCOCCOCCOCCOCCOCCOC)cc1`, the Potency result is “inactive”.

Consider `O=C1OC(CN2CCOCC2)CN1/N=C/c1ccc([N+](=O)[O-])o1` (stereo not given), for which the Potency result is “inactive”.

Source of the values: PubChem BioAssay (Tox21).
